Most compounds without a hit are left out; they make up all but 12% or so of the library.
L3MBTL1 block: qHTS Assay for the Inhibitors of L3MBTL1; Lethal(3)malignant brain tumor-like protein 1 (Homo sapiens), Q9Y468; AlphaScreen L3MBTL1–H3K9me1 peptide binding; Potency, µM (series often up to 57.1 µM), inactives show top-dose activity, negative = inhibition, most hits filed as inhibitors; 0.66% of 230,000 active; note: % is set by controls: 0 for no effect and ±100 for the full control effect; nearly all actives have a fitted effect of over 60% in size
Target sequence (Q9Y468 whole entry, looked up): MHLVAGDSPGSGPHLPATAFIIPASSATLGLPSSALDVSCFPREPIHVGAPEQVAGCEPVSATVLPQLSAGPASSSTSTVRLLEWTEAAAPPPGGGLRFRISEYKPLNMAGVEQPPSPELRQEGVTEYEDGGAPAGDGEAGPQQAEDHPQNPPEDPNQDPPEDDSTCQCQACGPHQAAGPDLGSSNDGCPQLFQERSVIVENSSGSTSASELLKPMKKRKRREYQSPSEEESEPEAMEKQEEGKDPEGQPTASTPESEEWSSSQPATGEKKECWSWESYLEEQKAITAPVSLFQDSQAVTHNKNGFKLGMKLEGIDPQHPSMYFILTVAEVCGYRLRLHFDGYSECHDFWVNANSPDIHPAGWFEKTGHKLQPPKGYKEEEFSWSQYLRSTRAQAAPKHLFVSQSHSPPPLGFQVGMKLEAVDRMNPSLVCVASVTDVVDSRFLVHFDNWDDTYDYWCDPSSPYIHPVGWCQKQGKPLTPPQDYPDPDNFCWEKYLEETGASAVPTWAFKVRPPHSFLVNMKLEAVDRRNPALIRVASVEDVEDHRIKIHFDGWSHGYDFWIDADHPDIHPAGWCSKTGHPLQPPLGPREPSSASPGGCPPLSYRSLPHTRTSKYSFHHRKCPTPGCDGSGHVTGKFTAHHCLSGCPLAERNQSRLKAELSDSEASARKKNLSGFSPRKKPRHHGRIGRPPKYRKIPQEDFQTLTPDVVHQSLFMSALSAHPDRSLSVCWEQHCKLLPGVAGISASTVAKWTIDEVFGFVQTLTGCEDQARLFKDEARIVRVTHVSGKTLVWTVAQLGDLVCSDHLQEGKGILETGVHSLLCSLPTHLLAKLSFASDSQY
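L3MBTL1 (50 nM) pre-complexed 30 min with biotinylated H3(1-15)K9me1 peptide (75 nM), then compounds added for 30 min at room temperature; AlphaScreen streptavidin donor/nickel chelate acceptor beads (10 ug/mL final) read after 30 min dark incubation.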
Sfp PPTase inh: qHTS Assay for Inhibitors of Bacillus subtilis Sfp phosphopantetheinyl transferase (PPTase); 4'-phosphopantetheinyl transferase ffp (Bacillus subtilis), Q9F4F7; Biochemical Sfp PPTase activity, qHTS; Potency, µM, without a hit: largest response in the series, negative = inhibition, usual class: inhibitors; 3.5% of 310,000 active;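 note: the enzyme is Sfp with the accession as filed and its product quenches rhodamine fluorescence; 0% = enzyme reaction without inhibitor and -100% = no enzyme wells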
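Compounds were incubated with enzyme (final 15 nM) for 15 min at room temperature before substrate addition started the reaction. Fluorescence at 525 nm excitation, 598 nm emission was recorded immediately and after 30 minutes.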
HP1b binding inh: HTS for Inhibitors of HP1-beta Chromodomain Interactions with Methylated Histone Tails; Chromobox protein homolog 1 (Homo sapiens), P83916; AlphaScreen HP1-beta / biotin-H3K9me3 peptide binding; Potency, µM (top dose mostly 114 µM), for inactives: top-dose activity change, negative = inhibition, hits mostly inhibitors; 0.56% of 390,000 active; AID 540317, 2011; note: nearly all actives have a fitted effect of over 70% in size
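HP1-beta protein (50 nM final) preincubated 30 min at room temperature with biotinylated H3(1-18)K9me3 peptide (50 nM) in PBS pH 7.4, 0.01% Tween-20, then compound added for 30 min. AlphaScreen streptavidin donor/nickel chelate acceptor beads (10 ug/mL final), 30 min dark, luminescence read.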
JMJD2A Tudor inh: qHTS Assay for Inhibitors of JMJD2A-Tudor Domain; Lysine-specific demethylase 4A (Homo sapiens), O75164; AlphaScreen JMJD2A-Tudor / H3K4me3 peptide binding; Potency, µM (highest dose often 114 µM), inactives show at the top dose activity change, negative = inhibition, actives largely listed as inhibitors; 4.4% of 390,000 active; AID 504339, 2011; note: % is set by controls: 0 for no effect and ±100 for the full control effect; nearly all actives have a fitted effect of over 50% in size
BAZ2B inh: qHTS Assay for Inhibitors of BAZ2B; Potency, µM (series often up to 114 µM), without a hit: at the highest dose activity change, negative = inhibition, most hits filed as inhibitors; Bromodomain adjacent to zinc finger domain protein 2B (Homo sapiens), Q9UIF8; AlphaScreen BAZ2B-H3K14Ac peptide displacement; 4.4% of 360,000 active; note: % is set by controls: 0 for no effect and ±100 for the full control effect; nearly all actives have a fitted effect of over 60% in size
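AlphaScreen displacement: compounds (up to 110uM) incubated 30 min at room temperature with a preformed 50 nM BAZ2B/50 nM biotinylated H3K14Ac peptide complex in PBS pH 7.4 with Tween-20. Donor and acceptor beads at 10 ug/mL final added, 20 min light-protected before reading.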
G9a block: qHTS Assay for Inhibitors of Histone Lysine Methyltransferase G9a; 8.8% of 350,000 active; Potency, µM (titrated, usually from 102 µM), for inactives: top-dose activity, negative = inhibition, usual class: inhibitors; G9a H3K9 monomethylation, AlphaScreen, 2 h; note: % is set by controls: 0 for no effect and ±100 for the full control effect; nearly all actives have a fitted effect of over 75% in size
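AlphaScreen detection with an anti-monomethyl H3K9 antibody quantified product after a 2 h room-temperature reaction containing 500 nM biotinylated H3K9 peptide, 20 µM SAM and 20 nM enzyme, which had been preincubated 15 min with compound.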
* hit, by the source's call; ? = inconclusive; / = no result shown; ! = not active in a repeat; [ ] = remark or other dose. Calls come from the whole dose curve; as a rule, active = well fitted curve in the direction sought with a large enough effect; inconclusive = small, poorly fitted or top-dose-only effect, or another doubt; inactive = no such curve, though single readings can be large; an effect the other way counts as inactive or inconclusive. Potency is the fitted concentration of half-maximal effect.

SMILES	L3MBTL1 block	Sfp PPTase inh	HP1b binding inh	JMJD2A Tudor inh	BAZ2B inh	G9a block
COc1cc([C@@H]2c3cc4c(c(O)c3C[C@H]3COC(=O)[C@@H]32)OCO4)cc(OC)c1OC	/	/	25%	-26%	/	/
COc1ccc(OC)c(CN2CCN(C(=O)COc3cccc(C)c3)CC2)c1	-3%	?	?	3.5µM*	?	7.1µM*
CC(O)C(C)OC(=O)[C@@H]1C[C@@H]2c3cccc4c3c(cn4C(C)C)C[C@H]2N(C)C1 (stereo partly drawn)	/	?	/	/	/	45µM*!
CC(=O)[C@H]1CC[C@H]2C3CC[C@H]4C[C@](C)(O)CC[C@]4(C)C3CC[C@]12C (stereo partly drawn)	/	2%	/	/	/	/
c1cc2c(cc1CN1CCNCC1)OCO2	/	12%	23%	-12%	-13%	-27%
COc1cc(/C=C/c2nc3ccccc3c(=O)n2-c2ccccc2O)ccc1O	/	-5%	8%	-15%	-19%	-47%
Cc1ccc(C)c(NC(=O)c2cc[n+](C)cc2)c1	0%	2%	32%	-27%	-25%	32µM*
C[C@@H]1O[C@H](O[C@H]2C[C@@H](O)[C@@]3(CO)[C@H]4[C@@H](O)C[C@]5(C)[C@@H](C6=CC(=O)OC6)CC[C@]5(O)[C@H]4CC[C@]3(O)C2)[C@@H](O)[C@H](O)[C@@H]1O	/	15%	/	/	/	24%[21.5 µM]
Cc1cccc(CN2CCN(c3ccc(Cl)cc3)CC2)c1	-7%	-15%	?	22µM*	50µM*	32µM*
CC(C)N1C(=O)c2ccccc2NS1(=O)=O	/	18%	/	/	/	/
C=CCn1c(-c2ccc([N+](=O)[O-])cc2)n[nH]c1=S	-5%	-10%	6%	8.9µM*	-4%	5.6µM*
C[N+](C)(C)CC(=O)O	7%	/	15%	-31%	7%	40µM*!
CC1CCc2cc(F)cc3c(=O)c(C(=O)O)cn1c23 (stereo not drawn)	6%	-8%	-2%	?	56µM*	8.9µM*
C=CCn1c(O)c(C(CC)=NCCCO)c(=O)[nH]c1=O	7%	2%	35%	-6%	8%	0%
CCC1CCCCN1CC(=O)c1ccc(OC(F)F)cc1 (stereo not drawn)	0%	?	53%	-1%	1%	14µM*
COc1ccc(CN2C(=O)NC(=O)/C(=C\c3cccc(OC)c3OC)C2=O)cc1	/	79µM*	11%	56µM*	?	?
C=CCN1CCc2cccc3c2C1Cc1ccc(O)c(O)c1-3 (stereo not drawn)	/	45µM*	/	/	/	0.35µM*
CN1C(=O)C(=Cc2ccccc2Oc2ccc(Cl)c(F)c2)C(=O)N(C)C1=O	11%	56µM*	132%	10%	19%	-21%
CCC1(c2ccc(-c3ccccc3)cc2)C(=O)NC(=O)NC1=O	2%	-2%	43%	-3%	-20%	46%
CC(C)c1ccc2c(c1O)CCC1C3=C(CC[C@]21C)C(=O)OC3 (stereo partly drawn)	/	1%	/	/	/	/
Cc1cccc(-n2c(C)nc3ccccc3c2=O)n1	0%	16%	49%	13%	-2%	-5%[59 µM]
c1ccc2c(c1)OCC(C1=NCCN1)O2 (stereo not drawn)	7%	10%	41%	9%	?	28µM*
C/C=C1/C[C@@H](C)[C@](O)(CO)C(=O)OCC2=CCN3CC[C@@H](OC1=O)C23 (stereo partly drawn)	/	1%	/	/	/	/
NC[C@H](CP(=O)(O)O)c1ccc(Cl)cc1	/	-2%	/	/	/	/
O=C(CCS(=O)(=O)c1ccccc1)Nc1nnc(-c2ccco2)o1	/	?	23%	25µM*	50µM*	32µM*
SMILES	L3MBTL1 block	Sfp PPTase inh	HP1b binding inh	JMJD2A Tudor inh	BAZ2B inh	G9a block
Nc1ccc2ccc3cccc[n+]3c2c1	0%	-26%	4%	-34%	-7%	35µM*
COc1cc(C(=O)OCc2cc(=O)c(O)co2)ccc1OC(F)F	/	13%	15%	-9%	?	?
COc1ccc2c(c1)c(C(=O)O)c(C)n2CC(C)C	/	19%	19%	-10%	-2%	9%[12.7 µM]
CN1C(=O)N(C)C(=O)C2(Cc3ccccc3N3CCOCC32)C1=O (stereo not drawn)	-4%	20%	37%	-15%	-13%	-3%[12.7 µM]
OC(CCNCCc1c[nH]c2ccccc12)C(F)(F)F (stereo not drawn)	?	3%	32%	-3%	-9%	5%
O=C(COc1ccc(Br)cc1)N1CCN(Cc2ccncc2)CC1	-4%	-7%	?	1µM*	-3%	18µM*
COc1ccc(OC)c(-n2c(O)c(/C=C3\C=Nc4ccccc43)c(=O)[nH]c2=O)c1	/	50µM*	16%	-12%	-15%	-17%
Cc1cc(N2C(=O)C3CCCN3C2c2ccccc2)no1 (stereo not drawn)	43%	3%	-25%	28µM*	?	?
COc1cc2c(cc1O)C[C@H]1c3c(cc(O)c(OC)c3-2)CCN1C	-7%	9%	15%	-17%	1%	-5%[59 µM]
CN(C)c1ccc(N=Cc2c(O)n(CCC3=CCCCC3)c(=O)[nH]c2=O)cc1	4%	7%	9%	-24%	-2%	-11%
CC1CN(c2ccccc2)NC1=O (stereo not drawn)	?	11%	40%	13%	-22%	35µM*
Fc1ccccc1N1CCN(Cc2c(F)cccc2F)CC1	-11%[11.4 µM]	?	?	3.5µM*	32µM*	1.4µM*
O=C1CCC[C@H]2[C@@H]3CCCN4CCC[C@H](CN12)[C@H]34	/	19%	/	/	/	38%[59 µM]
Nc1ncnc2c1ncn2[C@@H]1O[C@H](COP(=O)(O)CP(=O)(O)O)[C@@H](O)[C@H]1O	/	12%	20%	79µM*	/	38%[59 µM]
C[C@]12CC[C@H]3[C@@H](CCC4=CC(=O)CC[C@@H]43)[C@@H]1CC[C@@H]2O	1%	-1%	54%	-6%	/	-16%[59 µM]

Assay outcomes (PubChem BioAssay)
